From PubChem BioAssay AID1159580 (chemical genetic matrix, 2015)
Where “and” joins values, the source holds several entries; their conditions need not be identical. Identical values can stand only once. The campaign covered roughly 5,500 compounds. About 2,000 (36%) were called active. Another 18% or so got no clear call; they are omitted. Rule as the data show it: active = normalized growth mostly below about 0.91 (no sharp cut-off); inconclusive = no clear call, values can overlap the other calls; inactive = mostly above about 0.92. Some of the results follow.

Test: chemical genetic growth profiling, strain panel (AID 1159580);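 also: tested at 20 µM; growth read once vehicle control cultures reached saturation at 30 °C; 1 = growth at the plate median or of vehicle wells; lower values mean less growth of the strain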
Conditions: growth OD

Measured: normalized growth

Nc1ccc(C(=O)O)c(O)c1
inactive: S. cerevisiae deletion strains, locus YKL009W, strain mrt4, active compounds read low 1 | S. cerevisiae deletion strains, locus YKL068W, active compounds read low 0.999 | S. cerevisiae deletion strains, locus YKL085W, strain MDH1 (second series), active compounds read low 0.995 | S. cerevisiae deletion strains, locus YKL085W, strain MDH1, active compounds read low 0.995 | S. cerevisiae deletion strains, locus YKL160W, strain elf1, active compounds read low 0.947 | S. cerevisiae deletion strains, locus YKL190W, strain CNB1, active compounds read low 1.01 | S. cerevisiae deletion strains, locus YKR001C, strain vps1, active compounds read low 0.992 | S. cerevisiae deletion strains, locus YKR026C, strain gcn3, active compounds read low 0.994 | S. cerevisiae deletion strains, locus YKR091W, strain srl3, active compounds read low 0.989 | S. cerevisiae deletion strains, locus YLL001W, strain dnm1, active compounds read low 0.924 | S. cerevisiae deletion strains, locus YLL026W, active compounds read low 1 | S. cerevisiae deletion strains, locus YLL041C, strain sdh2, active compounds read low 0.992 | S. cerevisiae deletion strains, locus YLR027C, strain aat2, active compounds read low 1 | S. cerevisiae deletion strains, locus YLR039C, strain RIC1, active compounds read low 1.02 | S. cerevisiae deletion strains, locus YLR058C, strain SHM2, active compounds read low 1.01 | S. cerevisiae deletion strains, locus YLR102C, strain apc9, active compounds read low 0.998 | S. cerevisiae deletion strains, locus YLR113W, strain HOG1, active compounds read low 1.03 and 1.02 | S. cerevisiae deletion strains, locus YLR221C, strain rsa3, active compounds read low 0.968 | S. cerevisiae deletion strains, locus YLR258W, strain gsy2, active compounds read low 1.01 | S. cerevisiae deletion strains, locus YLR262C, strain YPT6 (second series), active compounds read low 0.961 | S. cerevisiae deletion strains, locus YLR262C, strain YPT6, active compounds read low 1.06 | S. cerevisiae deletion strains, locus YLR268W, strain sec22, active compounds read low 0.99 | S. cerevisiae deletion strains, locus YLR320W, strain mms22, active compounds read low 0.954 | S. cerevisiae deletion strains, locus YLR330W, strain CHS5, active compounds read low 1.01 | S. cerevisiae deletion strains, locus YLR342W, strain FKS1 (second series), active compounds read low 1.04 | S. cerevisiae deletion strains, locus YLR342W, strain FKS1, active compounds read low 0.997 | S. cerevisiae deletion strains, locus YLR357W, strain rsc2, active compounds read low 0.955 | S. cerevisiae deletion strains, locus YLR370C, strain arc18, active compounds read low 0.995 | S. cerevisiae deletion strains, locus YLR371W, strain rom2, active compounds read low 0.997 | S. cerevisiae deletion strains, locus YLR384C, strain iki3, active compounds read low 0.994 | S. cerevisiae deletion strains, locus YLR418C, strain cdc73, active compounds read low 0.996 | S. cerevisiae deletion strains, locus YML016C, strain PPZ1, active compounds read low 1.01 | S. cerevisiae deletion strains, locus YML032C, strain rad52, active compounds read low 1 | S. cerevisiae deletion strains, locus YML120C, strain ndi1, active compounds read low 0.978 | S. cerevisiae deletion strains, locus YML124C, strain tub3, active compounds read low 0.996 | S. cerevisiae deletion strains, locus YMR058W, strain fet3, active compounds read low 0.995 | S. cerevisiae deletion strains, locus YMR078C, strain ctf18, active compounds read low 1 | S. cerevisiae deletion strains, locus YMR125W, strain sto1, active compounds read low 0.945 | S. cerevisiae deletion strains, locus YMR129W, active compounds read low 0.999 | S. cerevisiae deletion strains, locus YMR205C, strain PFK2, active compounds read low 0.939 | S. cerevisiae deletion strains, locus YMR223W, strain ubp8, active compounds read low 1 | S. cerevisiae deletion strains, locus YMR231W, strain pep5, active compounds read low 0.985 | S. cerevisiae deletion strains, locus YMR263W, strain SAP30, active compounds read low 1 | S. cerevisiae deletion strains, locus YMR307W, strain GAS1, active compounds read low 0.991 | S. cerevisiae deletion strains, locus YNL067W, strain RPL9B, active compounds read low 1.01 | S. cerevisiae deletion strains, locus YNL071W, strain lat1, active compounds read low 0.986 | S. cerevisiae deletion strains, locus YNL153C, strain GIM3, active compounds read low 0.998 | S. cerevisiae deletion strains, locus YNL183C, strain NPR1, active compounds read low 0.959 and 0.981 | S. cerevisiae deletion strains, locus YNL209W, strain ssb2, active compounds read low 0.997 | S. cerevisiae deletion strains, locus YNL233W, strain BNI4, active compounds read low 0.998 | S. cerevisiae deletion strains, locus YNL248C, strain rpa49, active compounds read low 0.967 | S. cerevisiae deletion strains, locus YNL250W, strain rad50, active compounds read low 1 | S. cerevisiae deletion strains, locus YNL271C, strain bni1, active compounds read low 0.985 | S. cerevisiae deletion strains, locus YNL298W, strain CLA4, active compounds read low 0.989 | S. cerevisiae deletion strains, locus YNL307C, strain MCK1, active compounds read low 1 | S. cerevisiae deletion strains, locus YNL322C, strain KRE1 (second series), active compounds read low 0.977 | S. cerevisiae deletion strains, locus YNL322C, strain KRE1, active compounds read low 1.01 | S. cerevisiae deletion strains, locus YNR049C, strain mso1, active compounds read low 0.994 | S. cerevisiae deletion strains, locus YNR052C, strain pop2, active compounds read low 0.998 | S. cerevisiae deletion strains, locus YOL006C, strain TOP1, active compounds read low 1.04 | S. cerevisiae deletion strains, locus YOL012C, strain htz1 0.886 | S. cerevisiae deletion strains, locus YOL147C, strain pex11, active compounds read low 0.999 | S. cerevisiae deletion strains, locus YOR001W, strain rrp6, active compounds read low 1.04 | S. cerevisiae deletion strains, locus YOR061W, strain CKA2, active compounds read low 1.01 | S. cerevisiae deletion strains, locus YOR069W, strain VPS5, active compounds read low 1.01 | S. cerevisiae deletion strains, locus YOR070C, strain gyp1, active compounds read low 0.995 | S. cerevisiae deletion strains, locus YOR080W, strain dia2, active compounds read low 1 | S. cerevisiae deletion strains, locus YOR083W, strain WHI5, active compounds read low 0.945 | S. cerevisiae deletion strains, locus YOR106W, strain vam3, active compounds read low 0.999 | S. cerevisiae deletion strains, locus YOR136W, strain idh2, active compounds read low 0.992 | S. cerevisiae deletion strains, locus YOR144C, strain elg1, active compounds read low 0.996 | S. cerevisiae deletion strains, locus YOR184W, strain ser1, active compounds read low 0.997 | S. cerevisiae deletion strains, locus YOR231W, strain MKK1, active compounds read low 1.01 and 1.04 | S. cerevisiae deletion strains, locus YOR265W, strain rbl2, active compounds read low 0.997 | S. cerevisiae deletion strains, locus YOR270C, strain vph1, active compounds read low 0.987 | S. cerevisiae deletion strains, locus YOR290C, strain snf2, active compounds read low 0.963 | S. cerevisiae deletion strains, locus YOR316C, strain cot1, active compounds read low 0.997 | S. cerevisiae deletion strains, locus YPL051W, strain arl3, active compounds read low 0.979 | S. cerevisiae deletion strains, locus YPL055C, strain LGE1, active compounds read low 1.01 | S. cerevisiae deletion strains, locus YPL078C, strain atp4, active compounds read low 0.946 | S. cerevisiae deletion strains, locus YPL106C, strain sse1, active compounds read low 0.968 | S. cerevisiae deletion strains, locus YPL240C, strain hsp82, active compounds read low 0.991 | S. cerevisiae deletion strains, locus YPL241C, strain CIN2, active compounds read low 1.01 | S. cerevisiae deletion strains, locus YPL256C, strain CLN2, active compounds read low 1.03 and 1.04 | S. cerevisiae deletion strains, locus YPR119W, strain clb2, active compounds read low 0.998 | S. cerevisiae deletion strains, locus YPR141C, strain kar3, active compounds read low 0.999 | S. cerevisiae deletion strains, locus YPR163C, strain tif3, active compounds read low 0.99 | S. cerevisiae deletion strains, locus YPR167C, strain met16, active compounds read low 1.01 | S. cerevisiae deletion strains, strain wtn01, active compounds read low 0.984 | S. cerevisiae strains, strain wild type, active compounds read low 1.01
